CYP2C19 activ = cytochrome P450 2C19 (human) activation; 96,000 tested, under 10 active; AID 1025; P33261; activation factor at 5 µM; recombinant CYP2C19, luciferin-H EGE luminescence; stronger effect = higher value; 0 = fully inhibited enzyme, 1 = untreated enzyme;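 active means activation factor of at least 2 at 5 µM in the primary screen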;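 further: 0 = wells with 2.5 mM tranylcypromine and 1 = vehicle-only wells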
CYP2C9 inhib = inhibitors of human CYP2C9 | CYP2C9 Supersomes, luciferin-H conversion, luminescence | P11712 | inhibition, % at 5 µM | AID 777 | hit rate 20% among 96,000;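 active means blocking of liver enzyme CYP2C9 beyond about 50% at 5 µM, limit read from the data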
Target sequence (P11712 whole entry, looked up): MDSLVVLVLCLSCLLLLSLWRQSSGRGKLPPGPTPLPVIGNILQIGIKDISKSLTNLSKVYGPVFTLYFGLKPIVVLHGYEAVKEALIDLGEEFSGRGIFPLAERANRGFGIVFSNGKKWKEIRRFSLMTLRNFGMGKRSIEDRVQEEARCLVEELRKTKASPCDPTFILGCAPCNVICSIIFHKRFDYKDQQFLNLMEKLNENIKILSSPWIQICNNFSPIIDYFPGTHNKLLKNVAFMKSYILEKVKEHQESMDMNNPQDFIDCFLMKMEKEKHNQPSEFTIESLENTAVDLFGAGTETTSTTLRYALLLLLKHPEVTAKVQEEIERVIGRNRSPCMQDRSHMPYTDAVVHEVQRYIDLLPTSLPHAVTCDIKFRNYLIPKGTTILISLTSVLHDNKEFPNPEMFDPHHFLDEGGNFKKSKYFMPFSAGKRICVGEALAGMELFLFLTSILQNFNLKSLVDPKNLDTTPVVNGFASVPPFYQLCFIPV
PostGolgi yeast = growth inhibition of a yeast mutant, post-Golgi transport screen | inhibition, % at 10 µM | AID 739 | hit rate 0.9% among 98,000 | post-Golgi transport phenotypic cell assay;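 further: yeast cells grown in 1536-well plates; yeast grown about 18 h at 30C before absorbance read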
CYP2C9 act = increases human cytochrome P450 2C9 activity; P11712; recombinant CYP2C9, luciferin-H conversion, luminescence; stronger effect = higher value; factor 1 = untreated enzyme, 0 = blocked; activation factor at 5 µM; hit rate 1.4% among 96,000; AID 1024;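 active means activation factor of 2 or more for CYP2C9 at a 5 µM dose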;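 further: 0 = sulfaphenazole-blocked wells and 1 = vehicle-only wells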
PostGolgi ctrl = inhibits growth of the yeast control strain. hit rate 5% among 98,000. inhibition, % at 10 µM. efflux-deficient yeast background strain, growth absorbance A615, 16 h
CYP2C19 inh = human CYP2C19 inhibition. P33261. CYP2C19 Supersomes, luciferin-H EGE luminescence, 30 min. inhibition, % at 5 µM. hit rate 21% among 96,000. AID 778;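 active means CYP2C19 inhibition above a set limit at 5 µM in the primary screen, cut at about 50% in these data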;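 further: plate controls were negative control wells for no effect and 2.5 mM tranylcypromine positive control for full effect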
* marks the source's active call; other numbers are inactive results; / = not tested or not shown. A selection follows. Unless noted, no stated cut-off is given here; in the data, active means inhibition above about 30%; inactive means the rest.

SMILES	CYP2C19 activ	CYP2C9 inhib	PostGolgi yeast	CYP2C9 act	PostGolgi ctrl	CYP2C19 inh
O=C(CCCn1c(=O)c2sccc2n(Cc2cc(=O)n3ccccc3n2)c1=O)NCc1ccco1	0.8	66*	-1	0.3	-5	16
Cc1ccc(CNC(=O)CCCC(=O)O)cc1	1.1	14	-4	0.9	7	-11
CC(C)N1C(=O)/C(=C/c2nc3ccccc3c(=O)n2-c2ccccc2)c2ccccc21	0.8	29	-3	0.7	31*	22
O=C(Nc1cccnc1)c1ccccc1Oc1ccccc1	0.4	55*	9	0.5	9	64*
COc1ccc(NC(=O)CSc2nnc(-c3ccccc3Cl)n2Cc2ccco2)c(OC)c1	0.5	51*	0	0.5	16	55*
CC(Cc1cccs1)NC(=O)Nc1ccc(Cl)c(Cl)c1 (configuration not stated)	0.3	69*	-4	0.3	69*	73*
Cc1sc2c(c1C)CN(C1CC(C)(C)NC(C)(C)C1)CN2C(=O)c1ccco1	1	3	-14	1	3	5
Cn1c(Cn2nnc3ccccc32)nnc1SCC(=O)N1CCc2ccccc21	1.1	-4	-1	1	25	-7
C=CCNC(=S)NNC(=O)c1ccccc1	0.8	1	-7	1	10	20
O=C1CC(c2cccc(Cl)c2)C(n2cncn2)C(=O)C1C1NCCc2ccccc21 (configuration not stated)	1	5	-9	0.9	0	-1
COc1cc(NC(=O)CS(=O)(=O)c2ccc(C)cc2)cc(OC)c1OC	0.3	20	-2	0.8	-6	73*
O=C(Nc1nccs1)C1CCCN(S(=O)(=O)c2cccc3cccnc23)C1 (configuration not stated)	0.5	8	2	0.9	5	45
O=C(NC1CCCC1)C(c1ccc(Cl)cc1)N1CCOCC1 (configuration not stated)	0.8	24	-1	0.8	-3	16
CCCc1nc(N2CCOCC2)c(C#N)c2c1CCCC2	0.2	72*	-1	0.3	39*	82*
CC(C)(C)c1ccc(Cn2ccc(-c3ccc4c(c3)OCO4)n2)cc1	0.9	16	21	0.8	15	9
CCOC(=O)c1c(N)sc(C(O)(C(F)(F)F)C(F)(F)F)c1-c1ccc(Cl)cc1	0.4	86*	-1	0.1	72*	62*
CC(=O)CC(=O)Nc1ccccc1NC(C)=O	1	1	-12	1	5	-2
Cc1ccc(CSc2nc3c(c(=O)[nH]2)CCC3)cc1	0.9	56*	0	0.4	7	12
O=C(O)/C=C/c1ccccc1Oc1ccccc1	1	2	-9	1	5	-2
Cn1c(Cn2c(=O)sc3ccccc32)nnc1SCC(=O)Nc1cccc(F)c1	/	/	1	/	-8	/
Cc1ccc(-n2c(SCc3cc(=O)n4ccsc4n3)nnc2-c2cccnc2)c(C)c1	0.9	35	1	0.7	9	12
COc1cc(NC(=O)CN2CCN(c3ccccc3F)CC2)cc(OC)c1	0.8	34	2	0.7	3	22
COC(=O)c1ccc(C2c3c(n[nH]c3C)C(=O)N2c2ccc(C)cc2)cc1 (configuration not stated)	0.2	63*	6	0.4	26	77*
CCC(CC)COC(=O)C(C#N)c1nc2ccccc2nc1N1CCOCC1 (configuration not stated)	0.4	48	3	0.5	28	56*
O=C(c1ccco1)N1CCN(c2cc(=O)n(-c3ccc(Cl)cc3)c(=O)[nH]2)CC1	1	8	1	0.9	-8	2
SMILES	CYP2C19 activ	CYP2C9 inhib	PostGolgi yeast	CYP2C9 act	PostGolgi ctrl	CYP2C19 inh
Cc1nc2c(ccc3nc(NC(=O)c4ccc5c(c4)OCCO5)sc32)s1	0.8	63*	9	0.4	15	15
O=C(CNCC1CCCO1)Nc1ccccc1N1CCCCCC1 (configuration not stated)	0.7	19	1	0.8	5	32
C=CCNC(=O)/C(=C\C=C\c1ccccc1)NC(=O)c1ccc(OCCCC)cc1	0.8	36	3	0.6	19	18
O=C(CCn1c(=O)c2sccc2n(Cc2cc(=O)n3ccccc3n2)c1=O)NCc1ccco1	1.1	20	9	0.8	3	-9
O=S(=O)(N[C@@H]1C[C@H]2CC[C@@H]1C2)c1cccs1	0.5	8	1	0.9	3	49
CCC(C)c1ccc(NC(=O)c2cccs2)cc1 (configuration not stated)	0.7	36	-1	0.6	8	25
Cc1cccc(NC(=O)CCNS(=O)(=O)c2cccc3nsnc23)c1	0.3	18	10	0.8	9	67*
Cc1cccc(NC(=O)C2CCN(S(=O)(=O)c3cccc4cccnc34)CC2)n1	0.2	-128	2	2.3*	14	78*
CC(=O)N1CCCc2cc(S(=O)(=O)N3CCN(C4CCCCC4)CC3)ccc21	0.6	0	-4	1	-8	41
CC(=O)N1CCC2(CC1)CC(=O)c1cc(OCC(=O)NCc3ccco3)ccc1O2	0.9	-31	-6	1.3	2	7
Cc1csc(NC(=O)CNS(=O)(=O)c2cccs2)n1	0.8	14	15	0.9	-2	22
Cc1ccccc1N(CC(=O)NCCSCc1ccco1)S(C)(=O)=O	0.3	68*	-2	0.3	6	74*
N#C/C(=C/c1ccc(N2CCOCC2)o1)c1ccc(Cl)cc1	1.1	-14	19	1.1	1	-8
COc1cccc(C(=O)Oc2cc(-c3ccccc3)no2)c1	1	6	0	0.9	-3	-3
O=C(CCS(=O)(=O)Cc1ccccc1)Nc1nc2c(s1)CCCC2	0.8	20	0	0.8	-3	15
Cc1ccc(N(C(=O)Cn2nnc(-c3ccc(F)cc3)n2)C(CC(C)C)C(=O)NCC2CCCO2)cc1 (configuration not stated)	0.8	40	3	0.6	2	23
CSc1ccccc1-c1nnc(-c2ccc(C)cc2)o1	0.9	-46	-1	1.5	4	13
CC1=CC(=C2C(=O)c3ccccc3C2=O)C=C(C)N1Cc1ccco1	0.5	68*	6	0.3	37*	51*
Cc1nc2nc(Cc3ccccc3)[nH]n2c(=O)c1Cl	1.1	69*	4	0.3	0	-14
CCS(=O)(=O)N1Cc2ccccc2CC1C(=O)NCC12CC3CC(CC(C3)C1)C2 (configuration not stated)	0.1	68*	3	0.3	25	92*
CCSc1ncc(/C=N/Nc2ccc(Cl)cc2)n1C	0.7	23	32*	0.8	23	29
O=C(CCCN1C(=O)CCC1=O)Nc1ccc2c(c1)OCCO2	0.9	16	6	0.8	-4	15

Compound activity: PubChem, several laboratories
